This is a sample that favours compounds with a hit; in the whole collection about 19% have one here.
KB-3-1 cytotox = qHTS assay for MDR1-selective chemotherapeutics: Primary screen using the parental adenocarcinoma cell KB-3-1; Potency, µM (titrated, usually from 46.1 µM), actives largely listed as cytotoxic; actives 1.4% (n = 400,000); KB-3-1 viability, CellTiter-Glo ATP luminescence, 72 h; AID 1347075, 2019; also: nearly all actives have a fitted effect of over 60% in size
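Cytotoxicity measured as CellTiter-Glo luminescence after 72 h at 37 C. Compound titrations were pinned onto drug-naive KB-3-1 parental adenocarcinoma cells grown in DMEM with 10% FBS, and normalized data fitted to concentration-response curves.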
HT1080 IDH1KD tx = qHTS for induction of synthetic lethality in tumor cells producing 2HG: qHTS for the HT-1080-IDH1KD cell line. HT-1080 IDH1 knockdown viability, ATP luminescence, 48 h. Potency, µM (doses to about 46.1 µM), actives largely listed as cytotoxic. actives 2% (n = 360,000)
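HT-1080-IDH1KD cells (IDH1 knocked down), 750/well in RPMI with 5% FBS, treated with compound 48 h at 37 degrees C. Viability by CellTiter-Glo luminescence, normalised to DMSO and no-cell wells; concentration-response curves classed.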
HT1080NT lethal = qHTS for induction of synthetic lethality in tumor cells producing 2HG: qHTS for the HT-1080-NT fibrosarcoma cell line; HT-1080-NT fibrosarcoma viability, CellTiter-Glo ATP luminescence, 48 h; Potency, µM (titrated, usually from 46.1 µM), most hits filed as cytotoxic; actives 1.6% (n = 360,000); AID 686970, 2013;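 also: NT is the 2HG producing partner of a matched IDH1 knockdown line; nearly all actives have a fitted effect of over 55% in size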
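HT-1080-NT fibrosarcoma cells (2HG-overproducing), 750 cells/well in RPMI with 5% FBS, dosed after 2 h and incubated 48 h at 37C. CellTiter-Glo luminescence normalized to DMSO and no-cell wells; concentration-response curves fitted and classed.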
DT40 TDP1 CPT = qHTS for Inhibitors of human tyrosyl-DNA phosphodiesterase 1 (TDP1): qHTS in cells in presence of CPT. chicken DT40 Tdp1-/-;hTDP1 cells + 20 nM CPT, ATP luminescence, 48 h. Potency, µM (series often up to 46.2 µM), usual class: inhibitors. actives 12% (n = 420,000). AID 686979, 2013; also: nearly all actives have a fitted effect of over 55% in size
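Chicken DT40 Tdp1-/- cells stably complemented with human TDP1 were seeded at 400 cells/well in medium containing 20 nM camptothecin, exposed to pin-transferred compounds, and grown at 37 °C for at least 48 hr. Viability was read as ATP luminescence.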
TDP1 cell noCPT = qHTS for Inhibitors of human tyrosyl-DNA phosphodiesterase 1 (TDP1): qHTS in cells in absence of CPT. DT40 Tdp1-/- hTDP1 cells, no CPT, ATP luminescence, 48 h. Potency, µM (titrated, usually from 46.2 µM), hits mostly inhibitors. AID 686978, 2013. actives 15% (n = 420,000); also: nearly all actives have a fitted effect of over 55% in size
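Camptothecin absent (DMSO only). Human TDP1-complemented DT40 knockout cells, 400 cells/well, 37 °C for minimum 48 hr; ATP measured via CellTiter-Glo, 30 min dark incubation, luminescence.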
KB-V1 cytotox = qHTS assay for MDR1-selective chemotherapeutics: Primary screen using the drug-selected MDR subline cells KB-V1; KB-V1 MDR cells viability, CellTiter-Glo, 72 h; Potency, µM (titrated, usually from 46.1 µM), actives largely listed as cytotoxic; actives 3.4% (n = 400,000); AID 1347076, 2019; also: nearly all actives have a fitted effect of over 60% in size
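Cytotoxicity toward P-gp-expressing KB-V1 cells was determined as loss of CellTiter-Glo luminescence after 72 h at 37 degrees C. Compounds were tested in quantitative HTS format across a concentration range, with curves fitted to normalized data.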
Numbers stand for hits; . = inactive; ? = inconclusive; / = no result shown; [ ] = dose if it differs, or a comment. Calls follow the shape of the dose curve; as a rule, active = well fitted curve in the direction sought with a large enough effect; inconclusive = small, poorly fitted or top-dose-only effect, or another doubt; inactive = no such curve, though single readings can be large; an effect the other way counts as inactive or inconclusive.

SMILES	KB-3-1 cytotox	HT1080 IDH1KD tx	HT1080NT lethal	DT40 TDP1 CPT	TDP1 cell noCPT	KB-V1 cytotox
S=C(Nc1ccccc1)c1ccccn1	?	.	?	0.65µM	0.92µM	.
O=c1[nH]nc2c3ccccc3occ1-2	.	.	.	.	.	.
COc1cc([N+](=O)[O-])cc(/C=N/NC(=O)CSc2nnc(-c3ccccc3)n2C)c1O	.	.	.	.	.	?
CN(CC(=O)Nc1ccccc1Cl)C(=O)c1cccc(S(=O)(=O)N2CCN(c3ccccc3)CC2)c1	.	.	.	?	?	.
COC(=O)N1CCCc2cc(S(=O)(=O)NCc3ccccc3)ccc21	.	/	/	/	/	?
CCCC(=O)Nc1nc2ccc3nc(C)sc3c2s1	.	.	.	.	?	.
O=C(Nc1ccc(-c2ccco2)cc1)C1CCCN(Cc2ccc(CO)o2)C1 (stereo not drawn)	.	.	.	?	?	.
Cc1cc(=O)[nH]c(SCC(=O)/C=C2\N(C)c3ccccc3C2(C)C)n1	.	?	.	?	9.2µM	.
COc1cc(C(C)=O)ccc1OCC(O)CN1CCN(c2cc(C)cc(C)c2)CC1 (stereo not drawn)	.	.	.	?	16.4µM	.
Cc1occc1-c1nnc(SCC(=O)Nc2nc(C(C)(C)C)cs2)o1	.	?	?	9.2µM	10µM	?
CCc1nc2ccc(C(=O)N(C)CCCN(C)C)cn2c1N(CC)CCOC	.	.	.	.	.	.
COCCN1C(=O)N(c2ccc(OC)cc2)C(=O)C1CC(=O)Nc1cccc(F)c1 (stereo not drawn)	.	.	.	.	.	.
Cc1ccc(S(=O)(=O)N(C)CC(=O)NNC(=O)CCNS(=O)(=O)c2cccc(C)c2)cc1	.	.	.	.	?	.
Fc1ccccc1CNc1nc(-c2cccnc2)nc2ccccc12	.	.	.	?	23.1µM	.
CC(=O)c1ccc(NC(=O)C2CCCN(C(=O)c3ccc(Cl)cc3)C2)cc1 (stereo not drawn)	.	.	.	26µM	21µM	.
COC(=O)c1[nH]c(C)c(/C(O)=C2\C(=O)C(=O)N(CCN(C)C)C2c2cccs2)c1C (stereo not drawn)	.	.	.	.	.	.
Cc1oc2ncn(C)c(=O)c2c1C(=O)N1CCN(c2ccccc2F)CC1	.	/	/	.	.	.
Cc1nc2c(ccc3nc(NC(=O)C4CC4)sc32)s1	?	?	?	?	?	21µM
O=C(/C=C/c1ccccc1Cl)N(Cc1ccccc1)C1CCS(=O)(=O)C1 (stereo not drawn)	.	.	.	?	?	.
OC[C@@H]1CN(Cc2ccc(-c3ccccc3)cc2)C[C@H](n2cnc3c(NC4CC4)ncnc32)O1	.	?	.	?	?	.
Cc1cc(C(=O)Nc2ccc(Br)cc2)cs1	.	.	.	.	.	.
COc1ccc(S(=O)(=O)N2CCCCC2)cc1NC(=O)c1c(F)cccc1Cl	.	.	.	?	16.4µM	.
CC/C(=C(\c1ccccc1)c1ccc(OCCN(C)C)cc1)c1ccccc1	.	?	16.4µM	20.6µM	18.4µM	?
Cc1cccc(-c2nn3c(=O)cc(CN4CCN(S(=O)(=O)c5ccc(Cl)cc5)CC4)nc3s2)c1	.	/	/	.	16µM	.
CCCCn1c(=N)c(S(=O)(=O)c2ccc(Cl)cc2)cc2c(=O)n3cccc(C)c3nc21	.	/	/	/	/	?
SMILES	KB-3-1 cytotox	HT1080 IDH1KD tx	HT1080NT lethal	DT40 TDP1 CPT	TDP1 cell noCPT	KB-V1 cytotox
O=[N+]([O-])c1ccc(-c2nc(NCc3cccnc3)c3ccccc3n2)cc1	.	.	.	.	.	.
COc1ccc2sc(-c3ccc(S(C)(=O)=O)cc3)c(C#CCO)c2c1	.	.	?	15µM	21µM	?
CCCC(C)C(=O)Nc1ccc(S(=O)(=O)N2CCCC2)cc1 (stereo not drawn)	.	.	.	.	.	?
Cc1ccsc1-c1nc(C(N)=O)c2[nH]c(=O)n(-c3ccc(Cl)cc3)c2n1	.	.	.	5.8µM	4.1µM	.
O=C(Nc1ccccc1C(=O)Nc1nnc(C(F)(F)F)s1)c1ccccc1	?	4.6µM	3.3µM	2.9µM	4.1µM	?
C[C@@H]1CN([C@@H](C)CO)C(=O)c2cc(NS(=O)(=O)c3cccs3)ccc2O[C@H]1CN(C)Cc1ccc(C(F)(F)F)cc1	?	.	.	?	26µM	.
Cc1cccc(NC(=O)CSc2ccc(-c3cccs3)nn2)c1C	.	.	.	.	.	.
Cc1cccc(N2CCN(C(=S)Nc3ccc4nc(N5CCN(C)CC5)cc(C)c4c3)CC2)c1C	?	.	.	1.3µM	1µM	?
CC(C)(C)c1ccc(C(=O)Nc2ccc(NC(=O)c3ccc(Cl)c(Cl)c3)cc2)cc1	.	/	/	12µM	15µM	.
O=C(NC1CCCCC1)C(c1ccc(-c2ccccc2)cc1)n1c(=O)c(-c2ccco2)nc2ccccc21 (stereo not drawn)	.	?	?	?	15µM	.
COc1ccc(/C=C/C(=O)CC(=O)/C=C/c2cccc(O)c2OC)cc1O	/	/	/	6.6µM	3µM	/
Cc1ccc(C(=O)N2[C@@H]3CN(C)C(=O)[C@@]2(C)[C@H]2C(=O)N(C)C(=O)[C@@H]32)cc1	.	.	.	.	.	.
O=C(Nc1ccc(S(=O)(=O)N2CCCC2)cc1)C1CC(=O)N(c2ccccc2)C1 (stereo not drawn)	.	.	.	.	.	.
CCc1nc2ccc(C(=O)NCCc3ccccn3)cn2c1N(CC)CCOC	.	.	.	?	?	.
COc1ccc(NC(=O)C2(C)CCN2Cc2ccc(C(C)C)cc2)cc1OC (stereo not drawn)	.	.	.	18µM	23µM	.
FC(F)(F)c1ccccc1Cc1c(-c2ccccc2)nc2ccc(Br)cn12	.	.	.	?	?	.
CC(=O)c1ccc(Nc2cc(C)nc3ccccc23)cc1	?	12µM	?	12µM	13µM	?
CC1CN(C(=O)Nc2ccccc2)c2ccccc2-[n+]2ccsc21 (stereo not drawn)	?	.	.	3.7µM	12µM	.
COc1cccc(C2C3=C(N=C4SCC(=O)N42)c2ccccc2CC3)c1OC (stereo not drawn)	?	.	.	23µM	21µM	.
CCc1cc2c(COC(=O)c3cc(S(=O)(=O)N4CCOCC4)ccc3F)cc(=O)oc2cc1O	.	.	?	18µM	?	.
